# Test results from PubChem BioAssay (EPA / NIEHS).
# The source made the active and inactive calls. How the source made its calls, unless noted: active means hit-call score of the fitted dose curve at least 0.9, where 1 is the maximum; inactive means score below 0.9.
# Legend:
# [1] = read-out: Protein phosphatase 2A (PPP2R4), PTPA (gene 5524); experiment: LTEA_HepaRG_PPP2R4: Life Technologies and Expression Analysis (LTEA) Assay for Protein phosphatase 2A (PPP2R4) using HepaRG (AID 2283522); settings: mRNA level, 48 h; actives raise or lower the signal
# Outline: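 HepaRG, 48 h exposure, 8-pt half-log series from 100 uM, 0.5% DMSO vehicle, duplicates. Readout: PPP2R4 mRNA, Fluidigm qRT-PCR, housekeeping-normalized. Bidirectional curve fit vs DMSO baseline.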
# [2] = read-out: Phosphatase and tensin (PTEN), PTEN (gene 5728); experiment: LTEA_HepaRG_PTEN: Life Technologies and Expression Analysis (LTEA) Assay for Phosphatase and tensin (PTEN) using HepaRG (AID 2283523); settings: mRNA level, 48 h; actives raise or lower the signal
# Outline: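 HepaRG, 48 h exposure, 8-pt half-log series from 100 uM top, 0.5% DMSO vehicle, duplicates. Readout: Fluidigm qRT-PCR of PTEN transcript; housekeeping normalization (ACTB, GAPDH, POLR2A). Gain or loss fitted relative to DMSO baseline.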
# [3] = read-out: solute carrier (SLC22A1), SLC22A1 (gene 6580); experiment: LTEA_HepaRG_SLC22A1: Life Technologies and Expression Analysis (LTEA) Assay for solute carrier (SLC22A1) using HepaRG (AID 2283524); settings: mRNA level, 48 h; actives raise or lower the signal
# Outline: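 qRT-PCR readout (TaqMan, Fluidigm arrays) of SLC22A1 transcript, normalized to three housekeeping genes; bidirectional curve fit relative to 0.5% DMSO vehicle. Differentiated human HepaRG cells, 48 h chemical exposure, top concentration 100 uM, half-log steps, eight points.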
# [4] = read-out: Pyruvate Dehydrogenase Kinase 4 (PDK4), PDK4 (gene 5166); experiment: LTEA_HepaRG_PDK4: Life Technologies and Expression Analysis (LTEA) Assay for Pyruvate Dehydrogenase Kinase 4 (PDK4) using HepaRG (AID 2283525); settings: mRNA level, 48 h; actives raise or lower the signal
# Outline: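 HepaRG (human liver line), 48 h chemical exposure, 8-pt half-log CRC top 100 uM, 0.5% DMSO vehicle, duplicates. Readout: TaqMan qRT-PCR of PDK4 mRNA, housekeeping-normalized; gain/loss fit relative to DMSO baseline.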
# [5] = read-out: NAD(P)H dehydrogenase [quinone] 1 (NQO1), NQO1 (gene 1728); experiment: LTEA_HepaRG_NQO1: Life Technologies and Expression Analysis (LTEA) Assay for NAD(P)H dehydrogenase [quinone] 1 (NQO1) using HepaRG (AID 2283526); settings: mRNA level, 48 h; actives raise or lower the signal
# Outline: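 qRT-PCR read-out (Fluidigm TaqMan), normalized to three housekeeping genes, after 48 h chemical exposure of HepaRG cells. Concentrations: eight points, top 100 uM, half-log steps, 0.5% DMSO vehicle. Gain or loss of signal fitted relative to DMSO.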
# [6] = read-out: succinate dehydrogenase complex iron sulfur subunit B (SDHB), SDHB (gene 6390); experiment: LTEA_HepaRG_SDHB: Life Technologies and Expression Analysis (LTEA) Assay for succinate dehydrogenase complex iron sulfur subunit B (SDHB) using HepaRG (AID 2283528); settings: mRNA level, 48 h; actives raise or lower the signal
# Outline: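 Readout is SDHB transcript level by qRT-PCR, normalised to three housekeeping genes and fitted bidirectionally against 0.5% DMSO vehicle. Human HepaRG cells were treated for 48 h at up to 100 uM.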
# [7] = read-out: Signal transducer and activator of transcription 3 (Homo sapiens) (UniProt P40763); experiment: LTEA_HepaRG_STAT3: Life Technologies and Expression Analysis (LTEA) Assay for Signal transducer and activator of transcription (STAT3) using HepaRG (AID 2283529); settings: mRNA level, 48 h; actives raise or lower the signal
# Outline: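 HepaRG, 48 h exposure, 8-pt half-log series (top 100 uM), 0.5% DMSO vehicle, duplicates. Readout: STAT3 transcript by Fluidigm qRT-PCR, housekeeping-normalized; bidirectional fit vs DMSO baseline.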
# [8] = read-out: solute carrier (SLCO1B1), SLCO1B1 (gene 10599); experiment: LTEA_HepaRG_SLCO1B1: Life Technologies and Expression Analysis (LTEA) Assay for solute carrier (SLCO1B1) using HepaRG (AID 2283530); settings: mRNA level, 48 h; actives raise or lower the signal
# Outline: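 Differentiated human HepaRG cells were exposed for 48 h in serum-free induction medium to eight half-log concentrations, top 100 uM, in 0.5% DMSO. SLCO1B1 mRNA was measured by qRT-PCR, normalized to ACTB, GAPDH and POLR2A, and fitted bidirectionally against DMSO.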
# [9] = read-out: sulfotransferase 2A1 (SULT2A1), SULT2A1 (gene 6822); experiment: LTEA_HepaRG_SULT2A1: Life Technologies and Expression Analysis (LTEA) Assay for sulfotransferase 2A1 (SULT2A1) using HepaRG (AID 2283531); settings: mRNA level, 48 h; actives raise or lower the signal
# Outline: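 HepaRG human liver cells, 48 h exposure in serum-free induction medium to 8 half-log concentrations topping at 100 µM (0.5% DMSO), duplicate wells. SULT2A1 mRNA measured by TaqMan qRT-PCR, normalized to ACTB/GAPDH/POLR2A; bidirectional fit against DMSO.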
# [10] = read-out: Transforming Growth Factor (TGFA), TGFA (gene 7039); experiment: LTEA_HepaRG_TGFA: Life Technologies and Expression Analysis (LTEA) Assay for Transforming Growth Factor (TGFA) using HepaRG (AID 2283532); settings: mRNA level, 48 h; actives raise or lower the signal
# Outline: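 qRT-PCR read-out of TGFA transcript, normalized to three housekeeping genes, fitted bidirectionally against 0.5% DMSO baseline. Human HepaRG cultures received chemicals for 48 h at eight half-log concentrations, top 100 uM.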
# [11] = read-out: Transforming Growth Factor (TGFB1), TGFB1 (gene 7040); experiment: LTEA_HepaRG_TGFB1: Life Technologies and Expression Analysis (LTEA) Assay for Transforming Growth Factor (TGFB1) Transporter using HepaRG (AID 2283533); settings: mRNA level, 48 h; actives raise or lower the signal
# Outline: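 Differentiated HepaRG cells exposed 48 hr in serum-free induction medium to eight half-log concentrations up to 100 uM (0.5% DMSO), duplicate; TGFB1 mRNA by TaqMan qRT-PCR normalised to ACTB, GAPDH, POLR2A; bidirectional fit against DMSO.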
# [12] = read-out: Tumor necrosis factor receptor 1 (TNFRSF1A), TNFRSF1A (gene 7132); experiment: LTEA_HepaRG_TNFRSF1A: Life Technologies and Expression Analysis (LTEA) Assay for Tumor necrosis factor receptor 1 (TNFRSF1A) using HepaRG (AID 2283535); settings: mRNA level, 48 h; actives raise or lower the signal
# Outline: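 Differentiated HepaRG cells in serum-free induction medium, exposed 48 h in duplicate to 8 half-log concentrations up to 100 uM in 0.5% DMSO. TNFRSF1A mRNA by Fluidigm TaqMan qRT-PCR, normalized to ACTB, GAPDH, POLR2A; bidirectional fit.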
# [13] = read-out: Thyroid Hormone Responsive (THRSP), THRSP (gene 7069); experiment: LTEA_HepaRG_THRSP: Life Technologies and Expression Analysis (LTEA) Assay for Thyroid Hormone Responsive (THRSP) using HepaRG (AID 2283536); settings: mRNA level, 48 h; actives raise or lower the signal
# Outline: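 qRT-PCR read-out (Fluidigm TaqMan), housekeeping-normalized (ACTB/GAPDH/POLR2A). HepaRG, 48 h chemical exposure, 8-pt half-log series from 100 uM in 0.5% DMSO, duplicates. Bidirectional curve fit vs 0.5% DMSO baseline.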
# [14] = read-out: Cellular tumor antigen p53 (Homo sapiens) (UniProt P04637); experiment: LTEA_HepaRG_TP53: Life Technologies and Expression Analysis (LTEA) Assay for Tumor Protein P53 (TP53) using HepaRG (AID 2283537); settings: mRNA level, 48 h; actives raise or lower the signal
# Outline: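 Read-out is TP53 transcript level by microfluidic qRT-PCR, normalised to three housekeeping genes and fitted bidirectionally against DMSO. Human HepaRG cells received compounds for 48 h, highest concentration 100 uM.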
# [15] = read-out: UDP glucuronosyltransferase (UGT1A1), UGT1A1 (gene 54658); experiment: LTEA_HepaRG_UGT1A1: Life Technologies and Expression Analysis (LTEA) Assay for UDP glucuronosyltransferase (UGT1A1) using HepaRG (AID 2283538); settings: mRNA level, 48 h; actives raise or lower the signal
# Outline: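 HepaRG, 48 h chemical exposure (top 100 uM, half-log 8-pt, 0.5% DMSO vehicle), duplicate wells; qRT-PCR (TaqMan, Fluidigm array) for UGT1A1 mRNA, housekeeping-normalized; bidirectional curve fit vs DMSO baseline.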
# [16] = read-out: UDP glucuronosyltransferase (UGT1A6), UGT1A6 (gene 54578); experiment: LTEA_HepaRG_UGT1A6: Life Technologies and Expression Analysis (LTEA) Assay for UDP glucuronosyltransferase (UGT1A6) using HepaRG (AID 2283539); settings: mRNA level, 48 h; actives raise or lower the signal
# Outline: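 Differentiated HepaRG cells, ~100,000/well, were exposed for 48 h in serum-free induction medium with 0.5% DMSO to 8-point half-log series topping at 100 uM, in duplicate. mRNA measured by Fluidigm TaqMan qRT-PCR, normalized to ACTB, GAPDH and POLR2A.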
# [17] = read-out: X-box binding protein 1 (XBP1), XBP1 (gene 7494); experiment: LTEA_HepaRG_XBP1: Life Technologies and Expression Analysis (LTEA) Assay for X-box binding protein 1 (XBP1) using HepaRG (AID 2283540); settings: mRNA level, 48 h; actives raise or lower the signal
# Outline: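 Differentiated human HepaRG cells in serum-free induction medium exposed 48 h in duplicate to eight half-log concentrations up to 100 uM in 0.5% DMSO. XBP1 mRNA measured by Fluidigm TaqMan qRT-PCR, normalized to ACTB, GAPDH, POLR2A; bidirectional fitting against DMSO.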
# [18] = LTEA_HepaRG_LDH_cytotoxicity: Cytotoxicity Assessment in the Life Technologies and Expression Analysis (LTEA) Assay (AID 2283563; active means hit-call score of the fitted dose curve at least 0.9, where 1 is the maximum;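 on AC50: LDH activity released into spent culture medium as a marker of cell death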)
# Outline: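 Differentiated HepaRG cells in serum-free induction medium, exposed 48 h in duplicate to 8 half-log concentrations up to 100 uM in 0.5% DMSO. Cytotoxicity from LDH measured in spent medium, fit relative to DMSO.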
# [19] = read-out: Nuclear factor erythroid 2-related factor 2 (Homo sapiens) (UniProt Q16236); experiment: LTEA_HepaRG_NFE2L2: Life Technologies and Expression Analysis (LTEA) Assay for Nuclear factor erythroid 2-related factor 2 (NFE2L2) Transcription Factor using HepaRG (AID 2283527); settings: mRNA level, 48 h; actives raise or lower the signal
# Outline: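 HepaRG, 48 h dosing, 8-pt half-log series from 100 uM in 0.5% DMSO, duplicates. Read-out: NFE2L2 mRNA by qRT-PCR (ACTB/GAPDH/POLR2A normalization). Bidirectional curve fit vs DMSO baseline.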
# Chain of Cellular tumor antigen p53 (Homo sapiens) (P04637 whole entry, looked up): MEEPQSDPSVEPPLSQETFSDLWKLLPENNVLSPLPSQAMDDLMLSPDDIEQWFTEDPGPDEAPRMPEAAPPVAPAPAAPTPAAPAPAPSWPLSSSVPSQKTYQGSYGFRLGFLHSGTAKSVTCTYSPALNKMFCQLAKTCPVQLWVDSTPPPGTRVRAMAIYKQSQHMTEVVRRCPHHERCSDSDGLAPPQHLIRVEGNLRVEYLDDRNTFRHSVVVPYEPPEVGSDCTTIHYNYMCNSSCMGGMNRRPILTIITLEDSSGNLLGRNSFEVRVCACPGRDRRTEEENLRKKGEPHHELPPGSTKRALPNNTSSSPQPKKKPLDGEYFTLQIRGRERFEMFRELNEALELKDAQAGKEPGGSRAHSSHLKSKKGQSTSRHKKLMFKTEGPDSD
# Chain of Signal transducer and activator of transcription 3 (Homo sapiens) (P40763 whole entry, looked up): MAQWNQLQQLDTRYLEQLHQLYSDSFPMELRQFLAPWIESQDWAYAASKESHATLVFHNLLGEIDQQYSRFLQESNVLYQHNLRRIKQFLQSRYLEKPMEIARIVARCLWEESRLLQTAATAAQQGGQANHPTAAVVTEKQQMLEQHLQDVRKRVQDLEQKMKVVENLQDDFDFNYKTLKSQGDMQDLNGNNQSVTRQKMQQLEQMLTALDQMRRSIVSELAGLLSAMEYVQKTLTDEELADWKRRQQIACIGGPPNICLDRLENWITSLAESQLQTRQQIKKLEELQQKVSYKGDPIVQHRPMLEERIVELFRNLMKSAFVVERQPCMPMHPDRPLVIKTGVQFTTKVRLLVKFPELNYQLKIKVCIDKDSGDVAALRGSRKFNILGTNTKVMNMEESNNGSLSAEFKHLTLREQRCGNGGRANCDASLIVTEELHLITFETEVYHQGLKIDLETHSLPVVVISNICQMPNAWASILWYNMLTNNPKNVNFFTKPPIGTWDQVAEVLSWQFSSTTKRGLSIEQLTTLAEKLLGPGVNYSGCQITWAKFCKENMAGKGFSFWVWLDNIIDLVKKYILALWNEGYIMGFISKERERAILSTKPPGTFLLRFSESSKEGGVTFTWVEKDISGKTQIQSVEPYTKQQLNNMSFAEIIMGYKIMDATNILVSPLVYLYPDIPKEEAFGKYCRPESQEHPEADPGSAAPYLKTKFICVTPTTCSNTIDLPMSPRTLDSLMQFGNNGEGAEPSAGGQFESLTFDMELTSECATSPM
# Chain of Nuclear factor erythroid 2-related factor 2 (Homo sapiens) (Q16236 whole entry, looked up): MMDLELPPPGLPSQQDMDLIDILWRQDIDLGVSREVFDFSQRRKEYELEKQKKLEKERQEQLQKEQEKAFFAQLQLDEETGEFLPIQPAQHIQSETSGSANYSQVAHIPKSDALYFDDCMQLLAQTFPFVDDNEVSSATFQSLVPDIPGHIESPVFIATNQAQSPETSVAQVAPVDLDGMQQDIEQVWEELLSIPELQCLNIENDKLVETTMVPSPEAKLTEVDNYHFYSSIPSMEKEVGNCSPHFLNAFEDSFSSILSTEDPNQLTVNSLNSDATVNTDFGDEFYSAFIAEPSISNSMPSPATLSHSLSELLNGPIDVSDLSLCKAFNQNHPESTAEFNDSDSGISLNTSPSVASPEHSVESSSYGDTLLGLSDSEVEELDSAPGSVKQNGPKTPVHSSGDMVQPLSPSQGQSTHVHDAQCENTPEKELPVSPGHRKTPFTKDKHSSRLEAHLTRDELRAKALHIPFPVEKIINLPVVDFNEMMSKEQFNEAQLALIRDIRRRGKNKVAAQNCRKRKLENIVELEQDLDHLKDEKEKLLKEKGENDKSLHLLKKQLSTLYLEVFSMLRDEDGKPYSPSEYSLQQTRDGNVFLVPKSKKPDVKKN
structure (smiles),measurement,setting,value
Cc1occc1C(=O)Nc1ccc(C(=O)N2CCC(F)(F)/C(=C\C(=O)N3CCC(N4CCCCC4)CC3)c3ccccc32)cc1,outcome,[1],inactive
same,outcome,[2],inactive
same,AC50,[3],32.2 µM (active)
same,AC50,[4],50.3 µM (active)
same,outcome,[5],inactive
same,outcome,[6],inactive
same,outcome,[7],inactive
same,outcome,[8],inactive
same,outcome,[9],inactive
same,outcome,[10],inactive
same,outcome,[11],inactive
same,outcome,[12],inactive
same,outcome,[13],inactive
same,outcome,[14],inactive
same,AC50,[15],54.3 µM (active)
same,outcome,[16],inactive
same,outcome,[17],inactive
same,AC50,[18],49.6 µM (active)
c1ccc(C[n+]2cccc3ccccc32)cc1,outcome,[1],inactive
same,outcome,[2],inactive
same,AC50,[3],25 µM (active)
same,AC50,[4],31 µM (active)
same,outcome,[5],inactive
same,outcome,[6],inactive
same,AC50,[7],20.5 µM (active)
same,AC50,[8],31.1 µM (active)
same,AC50,[9],32.4 µM (active)
same,AC50,[10],63 µM (active)
same,outcome,[11],inactive
same,AC50,[12],27.3 µM (active)
same,AC50,[14],35.7 µM (active)
same,AC50,[15],26 µM (active)
same,outcome,[16],inactive
same,outcome,[17],inactive
same,AC50,[18],34.4 µM (active)
CCN(CC)C(=O)c1cc(S(=O)(=O)Cc2ccccc2)c(N2CCC(c3ccccc3)CC2)cc1N(CC)CCN(C)C,outcome,[1],inactive
same,AC50,[2],22.9 µM (active)
same,outcome,[3],inactive
same,outcome,[4],inactive
same,AC50,[19],29.1 µM (active)
same,outcome,[6],inactive
same,outcome,[7],inactive
same,AC50,[8],33.3 µM (active)
same,AC50,[9],32.6 µM (active)
same,AC50,[10],27.9 µM (active)
same,AC50,[12],30.1 µM (active)
same,AC50,[13],6.01 µM (active)
same,AC50,[14],30.7 µM (active)
same,AC50,[16],30 µM (active)
same,AC50,[17],28.8 µM (active)
same,AC50,[18],31.1 µM (active)
CCCCOC(=O)c1ccc(O)cc1,outcome,[1],inactive
same,outcome,[2],inactive
same,outcome,[3],inactive
same,outcome,[4],inactive
same,outcome,[5],inactive
same,outcome,[6],inactive
same,outcome,[7],inactive
same,outcome,[8],inactive
same,outcome,[9],inactive
same,outcome,[10],inactive
same,outcome,[12],inactive
same,outcome,[14],inactive
same,outcome,[16],inactive
same,outcome,[17],inactive
same,outcome,[18],inactive
O=C(O)Cn1c(=O)n(Cc2ccc(Br)cc2F)c(=O)c2ccc(Cl)cc21,outcome,[1],inactive
same,outcome,[2],inactive
same,outcome,[3],inactive
same,AC50,[4],38.8 µM (active)
same,outcome,[5],inactive
same,outcome,[6],inactive
same,outcome,[7],inactive
same,outcome,[8],inactive
same,outcome,[9],inactive
same,outcome,[10],inactive
same,outcome,[12],inactive
same,AC50,[13],10.3 µM (active)
same,outcome,[14],inactive
same,AC50,[15],17.7 µM (active)
same,outcome,[16],inactive
same,outcome,[17],inactive
same,outcome,[18],inactive
Clc1ccccc1C(c1ccccc1)(c1ccccc1)n1ccnc1,AC50,[1],92.2 µM (active)
same,AC50,[2],87.2 µM (active)
same,AC50,[3],23.1 µM (active)
same,AC50,[4],28.3 µM (active)
same,outcome,[5],inactive
same,AC50,[6],90.5 µM (active)
same,outcome,[7],inactive
same,AC50,[8],23.7 µM (active)
same,AC50,[9],23.3 µM (active)
same,AC50,[10],23.2 µM (active)
same,outcome,[12],inactive
same,AC50,[14],28 µM (active)
same,AC50,[16],15.8 µM (active)
same,outcome,[17],inactive
same,AC50,[18],70.7 µM (active)
